According to PubChem BioAssay (EPA / NIEHS):
A structure can be active in one record and inactive in another. The source made the active and inactive calls. How the source made its calls: active means hit-call score of the fitted dose curve at least 0.9, where 1 is the maximum; inactive means score below 0.9.

Read-out: Epidermal growth factor receptor (EGFR), EGFR (gene 1956)
Test: BSK_hDFCGF_EGFR: BioMAP Diversity Plus: hDFCGF Assay for Epidermal growth factor receptor (EGFR) Biomarker Activity (AID 2283057)
Conditions: primary human foreskin fibroblasts; actives raise or lower the signal
Experimental: BSK_hDFCGF is a cell-based, multiplexed-readout assay that uses foreskin fibroblast, a human skin primary cell, with measurements taken at 24 hours after chemical dosing in a 96-well plate.BSK_hDFCGF_EGFR is an assay component measured in the BSK_hDFCGF assay. It measures EGFR antibody related to regulation of gene expression using ELISA technology.Data from the assay component BSK_hDFCGF_EGFR was analyzed into 1 assay endpoint. This assay endpoint, BSK_hDFCGF_EGFR, was analyzed with bidirectional fitting relative to DMSO as the negative control and baseline of activity. Using a type of binding reporter, gain or loss-of-signal activity can be used to understand changes in the signaling as they relate to the gene EGFR. Furthermore, this assay endpoint can be referred to as a primary readout, because this assay has produced multiple assay endpoints where this one serves a signaling function. To generalize the intended target to other relatable targets, this assay endpoint is annotated to the kinase intended target family, where the subfamily is receptor tyrosine kinase.
The levels of cell surface (or secreted, indicated by the prefix "s") biomarker endpoints were measured by ELISA. Overt cytotoxicity to cells in confluent adherent cultures (all systems other than the BT system) was assessed by measuring total protein levels using sulforhodamine B (SRB) staining in parallel cultures at the time of biomarker measurements, indicated as SRB endpoints. For proliferation assays for adherent cell types, individual cell types are cultured at sub-confluence and relative cell numbers quantified by SRB staining at time points optimized for each system (48 h: 3C and CASM3C systems; 72 h: BT and HDF3CGF systems; 96 h: SAg system). SRB was performed by staining cells with 0.1% SRB after fixation with 10% TCA and reading wells at 560 nm.Viability and proliferation of PBMC (T cells) was quantified by Alamar Blue reduction for the SAg and BT systems. For PBMC viability (referred to as PBMC Cytotoxicity within the assay endpoint names), cells were plated (75,000/well in a 96-well plate) and then chemical samples added for 1 h before addition of activators, SEB and TSST-1 (20 ng/mL final concentration each). Cells were incubated for 90 h. Then, Alamar Blue (20 uL/well) (Invitrogen, Cat DAL1100) was added for 6 h, and the plates were read with a fluorescence microplate reader at 546/580 nm (excitation/emission). For PBMC proliferation, cells were plated and activated as above but incubated for only 16 h prior to addition of Alamar Blue. Plates were read after 6 h.

Question: `CC(C)Oc1cc(-n2nc(C(C)(C)C)oc2=O)c(Cl)cc1Cl` was tested. Which outcome did it give?
Answer: inactive

Question: `CCCN(CCC)c1c([N+](=O)[O-])cc(S(N)(=O)=O)cc1[N+](=O)[O-]` was tested. Which outcome did it give?
Answer: inactive

Question: How did the outcome turn out when `COC(=O)c1ccccc1C(=O)OC` was run?
Answer: inactive

Question: Which outcome does the source give for `CCOP(=S)(OCC)SCn1c(=O)oc2cc(Cl)ccc21` here?
Answer: inactive

Question: `CC1=C(C(=O)Nc2ccccc2)SCCO1` was tested. Which outcome did it give?
Answer: inactive

Question: `CC1COC(Cn2cncn2)(c2ccc(Oc3ccc(Cl)cc3)cc2Cl)O1` (stereo not given) was tested. Which AC50 did it give?
Answer: 8.04 µM (active)

Question: With `N#CC(CCc1ccc(Cl)cc1)(Cn1cncn1)c1ccccc1` (stereo not given) as the compound, how does the outcome read?
Answer: inactive

Question: Which outcome does the source give for `CCCCC(CC)COC(=O)c1ccccc1C(=O)OCC(CC)CCCC` (stereo not given) here?
Answer: inactive

Question: For `Cc1ccc(-c2c(Cl)nc(C#N)n2S(=O)(=O)N(C)C)cc1`, which outcome is on record?
Answer: inactive

Question: How did the outcome turn out when `CCNc1nc(Cl)nc(NCC)n1` was run?
Answer: inactive

Question: How did the outcome turn out when `O=C(O)c1nc(Cl)ccc1Cl` was run?
Answer: inactive

Question: How did the outcome turn out when `Cc1c(F)c(F)c(COC(=O)C2C(/C=C(\Cl)C(F)(F)F)C2(C)C)c(F)c1F` (stereo not given) was run?
Answer: inactive

Question: For `C=CCC1=C(C)[C@@H](OC(=O)[C@@H]2[C@@H](C=C(C)C)C2(C)C)CC1=O`, which AC50 is on record?
Answer: 32.4 µM (active)

Question: Which outcome does the source give for `COc1nc(C)nc(NC(=O)NS(=O)(=O)c2ccccc2Cl)n1` here?
Answer: inactive

Question: For `CO/C=C(/C(=O)OC)c1ccccc1Oc1cc(Oc2ccccc2C#N)ncn1`, which outcome is on record?
Answer: inactive

Question: For `COc1ccc(C(c2ccc(OC)cc2)C(Cl)(Cl)Cl)cc1`, which outcome is on record?
Answer: inactive

Question: With `N#Cc1cc(Br)c(O)c(Br)c1` as the compound, how does the outcome read?
Answer: inactive

Question: For `CC(C)C1(C)N=C(c2nc3ccccc3cc2C(=O)O)NC1=O` (stereo not given), which outcome is on record?
Answer: inactive

Question: For `CNC(=O)ON=CC(C)(C)SC`, which outcome is on record?
Answer: inactive

Question: For `CCOC(=O)C(Cl)Cc1cc(-n2nc(C)n(C(F)F)c2=O)c(F)cc1Cl` (stereo not given), which outcome is on record?
Answer: inactive

Question: How did the outcome turn out when `C=CCC1=C(C)C(OC(=O)C2C(C=C(C)C)C2(C)C)CC1=O` (stereo not given) was run?
Answer: inactive

Question: `CCCCNC(=O)n1c(NC(=O)OC)nc2ccccc21` was tested. Which outcome did it give?
Answer: inactive

Question: Which outcome does the source give for `C=CC1(C)OC(=O)N(c2cc(Cl)cc(Cl)c2)C1=O` (stereo not given) here?
Answer: inactive

Question: How did the outcome turn out when `C#CCOS(=O)OC1CCCCC1Oc1ccc(C(C)(C)C)cc1` (stereo not given) was run?
Answer: inactive

Question: For `N#Cc1nn(-c2c(Cl)cc(C(F)(F)F)cc2Cl)c(N)c1S(=O)C(F)(F)F` (stereo not given), which AC50 is on record?
Answer: 1.71 µM (active)

Question: `CON(C)C(=O)Nc1ccc(Cl)c(Cl)c1` was tested. Which outcome did it give?
Answer: inactive

Question: `COc1nc(C)nc(NC(=O)NS(=O)(=O)c2ccccc2CCC(F)(F)F)n1` was tested. Which outcome did it give?
Answer: inactive

Question: With `CCCC1COC(Cn2cncn2)(c2ccc(Cl)cc2Cl)O1` (stereo not given) as the compound, how does the outcome read?
Answer: inactive

Question: For `COC(=O)C(C)Oc1ccc(Oc2ccc(Cl)cc2Cl)cc1` (stereo not given), which outcome is on record?
Answer: inactive

Question: Which outcome does the source give for `COP(=S)(OC)Oc1nc(Cl)c(Cl)cc1Cl` here?
Answer: inactive

Question: For `COC(=O)N(OC)c1ccccc1COc1ccn(-c2ccc(Cl)cc2)n1`, which outcome is on record?
Answer: inactive

Question: For `CCNc1nc(Cl)nc(NC(C)C)n1`, which outcome is on record?
Answer: inactive

Question: With `COC(=O)C=C(C)OP(=O)(OC)OC` as the compound, how does the outcome read?
Answer: inactive

Question: How did the AC50 turn out when `CCCCNC(=O)OCC#CI` was run?
Answer: 11.6 µM (active)

Question: What about the outcome of the same compound?
Answer: inactive

Question: How did the outcome turn out when `COc1cnc(OC)n2nc(NS(=O)(=O)c3c(OCC(F)F)cccc3C(F)(F)F)nc12` was run?
Answer: inactive

Question: With `COc1nc(NC(C)C)nc(NC(C)C)n1` as the compound, how does the outcome read?
Answer: inactive

Question: With `CCc1nn(C)c(C(=O)NCc2ccc(C(C)(C)C)cc2)c1Cl` as the compound, how does the outcome read?
Answer: inactive

Question: With `Oc1ccccc1-c1ccccc1` as the compound, how does the outcome read?
Answer: inactive

Question: With `O=C(Nc1ccccc1)Nc1ccnc(Cl)c1` as the compound, how does the AC50 read?
Answer: 0.148 µM (active)
